Experimental data as given in PubChem BioAssay.
For some of these results: Entries with a potency or affinity are not part of this list. The source made the active and inactive calls. Unless noted, no rule for the calls is given here.

How the values were obtained:
[1] = antimalarial activity against Dd2 strain (AID 2302;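 active = growth inhibition above 50% at the single 2 µM test dose, taken to imply half-maximal potency below 2 µM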;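 also: 0% = DMSO untreated growth and 100% = chloroquine plus artemisinin killed control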); conditions: P. falciparum Dd2 in RBCs, LDH growth readout, 72 h; at 2 µM; active compounds read high
[2] = human hepatoma cell viability loss – ATP luminescence, cytotoxicity control for P. falciparum antimalarial project, primary screen (AID 2303;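 active = inhibition above 50%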;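 also: 0% = DMSO wells and 100% = digitonin-killed cells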); conditions: HepG2 viability, 24-48 h, at 10 µM, active compounds read high
[3] = target: L-lactate dehydrogenase (Plasmodium falciparum (isolate CDC / Honduras)) (UniProt Q27743); assay: PfLDH activity inhibition – cell lysate, 3D7 strain, counter-screen for P. falciparum growth inhibition project (AID 2304);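 also: 0% = vehicle and 100% = reference inhibitor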; conditions: P. falciparum 3D7 crude extract, LDH APAD/NBT absorbance; at 2 µM; active compounds read high
Sequence of L-lactate dehydrogenase (Plasmodium falciparum (isolate CDC / Honduras)) (Q27743 whole entry, looked up): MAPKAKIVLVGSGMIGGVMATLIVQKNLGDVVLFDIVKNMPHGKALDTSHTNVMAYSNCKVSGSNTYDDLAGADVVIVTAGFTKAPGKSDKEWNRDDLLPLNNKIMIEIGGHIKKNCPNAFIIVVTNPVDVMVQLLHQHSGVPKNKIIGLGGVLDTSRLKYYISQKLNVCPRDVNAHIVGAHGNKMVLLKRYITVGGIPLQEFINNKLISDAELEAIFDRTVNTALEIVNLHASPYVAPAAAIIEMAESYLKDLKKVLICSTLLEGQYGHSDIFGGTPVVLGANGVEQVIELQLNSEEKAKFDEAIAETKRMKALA

[4] = inhibition of 3D7 malaria parasite growth – strain 3D7 (AID 2306);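 also: 0% = DMSO wells and 100% = chloroquine plus artemisinin control wells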; conditions: P. falciparum 3D7 erythrocytic growth, LDH absorbance, 72 h; at 2 µM; active compounds read high
[5] = target: Calcium-dependent protein kinase 1 (Plasmodium falciparum (isolate 3D7)) (UniProt P62344); assay: PfCDPK1 kinase inhibitors, biochemical, TCAMS library (AID 1159585; cut-off not given, nearly all actives have IC50 up to about 0.98 µM;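 also: inhibitors leave more ATP so luminescence rises with inhibition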); conditions: recombinant PfCDPK1, Kinase-Glo ATP depletion luminescence
Sequence of Calcium-dependent protein kinase 1 (Plasmodium falciparum (isolate 3D7)) (P62344 whole entry, looked up): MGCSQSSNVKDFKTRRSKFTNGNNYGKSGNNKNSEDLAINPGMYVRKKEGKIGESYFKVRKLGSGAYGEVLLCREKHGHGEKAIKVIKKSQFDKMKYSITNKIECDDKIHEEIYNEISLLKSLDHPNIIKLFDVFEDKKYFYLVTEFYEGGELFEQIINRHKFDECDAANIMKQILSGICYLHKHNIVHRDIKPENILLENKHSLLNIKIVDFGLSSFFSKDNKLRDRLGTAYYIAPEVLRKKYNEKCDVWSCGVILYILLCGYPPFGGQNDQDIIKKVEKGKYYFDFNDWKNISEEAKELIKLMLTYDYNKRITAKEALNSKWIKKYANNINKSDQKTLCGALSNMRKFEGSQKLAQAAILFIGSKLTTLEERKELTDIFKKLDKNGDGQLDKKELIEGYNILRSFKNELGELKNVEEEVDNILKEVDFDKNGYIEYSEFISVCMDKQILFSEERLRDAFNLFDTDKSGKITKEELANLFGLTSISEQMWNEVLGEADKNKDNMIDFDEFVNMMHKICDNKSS

[6] = target: Plasmodium falciparum protein kinase 6 (PK6, PF3D7_1337100) (UniProt Q8IDW1); assay: PfPK6 kinase inhibitors, biochemical, TCAMS library (AID 1159586); conditions: recombinant PfPK6, Kinase-Glo ATP depletion luminescence
Sequence of Plasmodium falciparum protein kinase 6 (PK6, PF3D7_1337100) (Q8IDW1 1-305): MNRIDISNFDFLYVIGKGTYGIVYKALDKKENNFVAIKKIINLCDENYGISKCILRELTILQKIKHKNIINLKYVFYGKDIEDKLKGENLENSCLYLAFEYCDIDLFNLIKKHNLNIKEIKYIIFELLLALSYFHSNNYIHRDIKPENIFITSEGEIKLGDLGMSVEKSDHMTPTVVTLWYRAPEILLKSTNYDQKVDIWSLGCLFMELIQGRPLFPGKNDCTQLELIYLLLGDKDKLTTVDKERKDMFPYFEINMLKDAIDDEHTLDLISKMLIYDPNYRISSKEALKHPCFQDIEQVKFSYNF

[7] = target: Protein kinase 7 (PK7), Plasmodium falciparum 3D7 (PF3D7_0213400) (UniProt Q7YTF7); assay: inhibition of Plasmodium PK7 catalytic activity – biochemical, TCAMS antimalarial set, Kinase-Glo luminescence (AID 1159587); conditions: recombinant PfPK7, Kinase-Glo ATP depletion luminescence
Sequence of Protein kinase 7 (PK7), Plasmodium falciparum 3D7 (PF3D7_0213400) (Q7YTF7 1-343): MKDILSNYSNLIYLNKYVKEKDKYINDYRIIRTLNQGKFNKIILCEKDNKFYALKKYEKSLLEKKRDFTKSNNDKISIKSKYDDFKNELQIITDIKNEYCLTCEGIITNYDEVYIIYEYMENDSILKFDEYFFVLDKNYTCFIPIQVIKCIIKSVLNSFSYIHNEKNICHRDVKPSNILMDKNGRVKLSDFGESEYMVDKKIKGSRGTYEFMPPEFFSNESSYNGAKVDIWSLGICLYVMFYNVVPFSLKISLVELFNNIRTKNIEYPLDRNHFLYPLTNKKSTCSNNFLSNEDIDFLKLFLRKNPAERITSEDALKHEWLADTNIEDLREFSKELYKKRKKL

[8] = target: Calcium-dependent protein kinase 4 (Plasmodium falciparum (isolate 3D7)) (UniProt Q8IBS5); assay: PfCDPK4 kinase inhibitors, biochemical, TCAMS library (AID 1159588; cut-off not given, nearly all actives have IC50 up to about 0.91 µM); conditions: recombinant PfCDPK4, Kinase-Glo ATP depletion luminescence
Sequence of Calcium-dependent protein kinase 4 (Plasmodium falciparum (isolate 3D7)) (Q8IBS5 whole entry, looked up): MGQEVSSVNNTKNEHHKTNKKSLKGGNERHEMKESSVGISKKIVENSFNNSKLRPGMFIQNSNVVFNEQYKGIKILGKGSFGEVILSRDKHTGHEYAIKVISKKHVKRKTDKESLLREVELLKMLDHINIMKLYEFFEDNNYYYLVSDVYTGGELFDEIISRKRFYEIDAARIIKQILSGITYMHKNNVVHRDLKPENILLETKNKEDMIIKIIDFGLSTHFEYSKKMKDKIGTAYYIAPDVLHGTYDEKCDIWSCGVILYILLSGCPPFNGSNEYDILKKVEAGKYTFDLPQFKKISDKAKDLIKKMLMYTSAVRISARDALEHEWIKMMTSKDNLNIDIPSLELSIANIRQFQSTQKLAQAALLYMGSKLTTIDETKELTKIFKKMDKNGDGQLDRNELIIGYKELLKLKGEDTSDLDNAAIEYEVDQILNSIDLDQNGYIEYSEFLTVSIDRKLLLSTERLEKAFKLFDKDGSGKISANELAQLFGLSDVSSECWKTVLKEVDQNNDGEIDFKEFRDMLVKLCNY

Cc1cccc2[nH]c(=O)c([N+](=O)[O-])c(O)c12
active: growth inhibition [4] 95%
inactive: growth inhibition [1] -2% | inhibition [2] -2% | inhibition [3] -2% | outcome [5] | outcome [6] | outcome [7] | outcome [8]

COc1ccc(CCNCCCCCNCCCc2ccc(Cl)cc2)cc1OC
inactive: growth inhibition [1] 2% | inhibition [2] 24% | inhibition [3] 2% | outcome [5] | outcome [6] | outcome [7] | outcome [8]
active: growth inhibition [4] 101%

Cn1cc(CCNc2ccnc(NCCc3coc4ccccc34)n2)c2ccccc21
inactive: growth inhibition [1] 28% | inhibition [2] 26% | inhibition [3] 6% | outcome [5] | outcome [6] | outcome [7] | outcome [8]
active: growth inhibition [4] 87%

COc1cccc(-c2cccc(-c3ccc(NC(=O)c4ccc([N+](=O)[O-])o4)cc3)n2)c1
inactive: inhibition [3] 6% | outcome [5] | outcome [6] | outcome [7] | outcome [8]
active: growth inhibition [1] 94% | inhibition [2] 98% | growth inhibition [4] 97%

COc1ccc(CNCc2ccc(-c3ccc(-c4nc5ccc(F)cc5[nH]4)cc3)cc2)cc1
inactive: inhibition [3] 5% | outcome [5] | outcome [6] | outcome [7] | outcome [8]
active: growth inhibition [1] 83% | inhibition [2] 70% | growth inhibition [4] 99%

CC(N)(Cc1ccc(O)cc1)c1nn[nH]n1 (centres undefined)
inactive: growth inhibition [1] 2% | inhibition [2] 7% | inhibition [3] 4% | outcome [5] | outcome [6] | outcome [7] | outcome [8]
active: growth inhibition [4] 93%

O=C(NCCCCCN1CCC(c2c[nH]c3ccccc23)CC1)Nc1cccc(Br)c1
active: growth inhibition [4] 84%
inactive: growth inhibition [1] -3% | inhibition [2] 39% | inhibition [3] 3% | outcome [5] | outcome [6] | outcome [7] | outcome [8]

CC(=O)Nc1ccc(CN2CCC(NC(=O)c3ccc(-c4cccc(C(F)(F)F)c4)s3)CC2)cc1
inactive: growth inhibition [1] 16% | inhibition [2] 35% | inhibition [3] -3% | outcome [5] | outcome [6] | outcome [7] | outcome [8]
active: growth inhibition [4] 100%

Cc1nnsc1C(=O)Nc1ccc(-c2cccc(-c3nc4ccc(C(F)(F)F)cc4[nH]3)c2)cc1
active: inhibition [2] 69% | growth inhibition [4] 97%
inactive: growth inhibition [1] 36% | inhibition [3] 2% | outcome [5] | outcome [6] | outcome [7] | outcome [8]

CC(C)c1ncc(-c2ccncc2)c(C2CCC(CNC(=O)c3ccncc3)CC2)n1 (centres undefined)
inactive: growth inhibition [1] 49% | inhibition [2] -6% | inhibition [3] 4% | outcome [5] | outcome [6] | outcome [7] | outcome [8]
active: growth inhibition [4] 85%

O=C(N[C@@H](Cc1ccccc1)C(=O)O)c1cc(-c2ccc(F)cc2)no1 (tested in a mixture with another compound)
active: growth inhibition [4] 96%
inactive: growth inhibition [1] 49% | inhibition [2] -2% | inhibition [3] -3% | outcome [5] | outcome [6] | outcome [7] | outcome [8]

C=CCOc1ccc(-c2c(C)[nH]c(C)c(Br)c2=O)cc1
inactive: inhibition [2] 5% | inhibition [3] -3% | outcome [5] | outcome [6] | outcome [7] | outcome [8]
active: growth inhibition [1] 96% | growth inhibition [4] 98%

CCc1cc2c3c(N)nc(N)nc3ccc2n1CC
active: inhibition [2] 62% | growth inhibition [4] 93%
inactive: growth inhibition [1] -2% | inhibition [3] -1% | outcome [5] | outcome [6] | outcome [7] | outcome [8]

CCN1CCN(c2cc(C)c3cc(NC(=O)c4cccc(Cl)c4)ccc3n2)CC1
inactive: inhibition [2] 4% | inhibition [3] -4% | outcome [5] | outcome [6] | outcome [7] | outcome [8]
active: growth inhibition [1] 58% | growth inhibition [4] 100%

COc1ccc(-c2cccc(NC(=O)c3ccc(F)cc3)c2)cc1CN1CCCN(C)CC1
inactive: growth inhibition [1] 35% | inhibition [2] 26% | inhibition [3] 2% | outcome [5] | outcome [6] | outcome [7] | outcome [8]
active: growth inhibition [4] 101%

COc1ccc(C2CC(=O)C3=C(C2)NC(C)=C(C(=O)OC2CCCC2)C3c2ccc(O)cc2)cc1OC (centres undefined)
inactive: inhibition [2] -9% | inhibition [3] -7% | outcome [5] | outcome [6] | outcome [7] | outcome [8]
active: growth inhibition [1] 92% | growth inhibition [4] 97%

Cc1cc(N[C@@H](Cc2ccccc2)C(=O)Nc2ccccc2)nc(Nc2ccccc2)n1
active: growth inhibition [1] 69% | growth inhibition [4] 101%
inactive: inhibition [2] 8% | inhibition [3] -1% | outcome [5] | outcome [6] | outcome [7] | outcome [8]

NC(CC1CC(=O)N1CC(=O)O)C(=O)O (centres undefined)
inactive: growth inhibition [1] -3% | inhibition [3] -5% | outcome [5] | outcome [6] | outcome [7] | outcome [8]
active: inhibition [2] 56% | growth inhibition [4] 95%

Cc1ccc(C(=O)Nc2ccc(-c3nc4ccccc4[nH]3)cc2)cc1S(=O)(=O)N1CCOCC1
inactive: growth inhibition [1] 16% | inhibition [3] 4% | outcome [5] | outcome [6] | outcome [7] | outcome [8]
active: inhibition [2] 56% | growth inhibition [4] 90%

Clc1ccc2nc(-c3cccnc3)[nH]c2c1
active: growth inhibition [1] 97% | growth inhibition [4] 92%
inactive: inhibition [2] -11% | inhibition [3] 2% | outcome [5] | outcome [6] | outcome [7] | outcome [8]

NCc1cccc(-c2ccc(CNC3CCN(Cc4ccccc4)CC3)cc2)c1
active: growth inhibition [4] 95%
inactive: growth inhibition [1] 3% | inhibition [2] 2% | inhibition [3] 0% | outcome [5] | outcome [6] | outcome [7] | outcome [8]

CCOc1ccc2nc(C)cc(NN=Cc3ccc(Cl)cc3)c2c1
active: growth inhibition [1] 100% | growth inhibition [4] 100%
inactive: inhibition [2] 0% | inhibition [3] 5% | outcome [5] | outcome [6] | outcome [7] | outcome [8]

CN(c1ccc(NC(=O)Nc2cc(C(F)(F)F)ccc2F)cc1)c1ccnc(NCCN2CCCC2)n1
inactive: growth inhibition [1] 1% | inhibition [3] -2% | outcome [5] | outcome [6] | outcome [7] | outcome [8]
active: inhibition [2] 94% | growth inhibition [4] 93%

CN(C)CCNCc1cccc(-c2ccc3c(Nc4cc(O)c(Cl)cc4F)ccnc3c2)c1
inactive: inhibition [2] 6% | inhibition [3] 3% | outcome [5] | outcome [6] | outcome [7] | outcome [8]
active: growth inhibition [1] 59% | growth inhibition [4] 99%

CCc1ccc(-c2cnc(N)c3cc(-c4ccnc(N)n4)ccc23)cc1
inactive: inhibition [2] 37% | inhibition [3] 0% | outcome [5] | outcome [6] | outcome [7] | outcome [8]
active: growth inhibition [1] 70% | growth inhibition [4] 92%

Cc1nnc(Sc2ncnc3scc(-c4ccc(F)cc4)c23)s1
active: growth inhibition [1] 50% | growth inhibition [4] 99%
inactive: inhibition [2] 13% | inhibition [3] 4% | outcome [5] | outcome [6] | outcome [7] | outcome [8]

CC[C@H](N=C(Nc1ccc(-c2ccccc2)cc1)Nc1ccc(C#N)cc1O)c1ccccc1
inactive: inhibition [2] -6% | inhibition [3] 4% | outcome [5] | outcome [6] | outcome [7] | outcome [8]
active: growth inhibition [1] 97% | growth inhibition [4] 99%

NC(=O)C1CCN(Cc2ccc(-c3ccc(-c4nc5ccc(C(F)(F)F)cc5[nH]4)cc3)cc2)CC1
inactive: inhibition [2] 25% | inhibition [3] -1% | outcome [5] | outcome [6] | outcome [7] | outcome [8]
active: growth inhibition [1] 90% | growth inhibition [4] 100%

Cc1cccc2[nH]c(-c3cccc(-c4ccc(NC(=O)Cc5ccon5)cc4)c3)nc12
active: growth inhibition [4] 87%
inactive: growth inhibition [1] 38% | inhibition [2] 34% | inhibition [3] 2% | outcome [5] | outcome [6] | outcome [7] | outcome [8]

CCCCCCCCc1c(C)[nH]c(C)c(Cl)c1=O
active: growth inhibition [1] 95% | growth inhibition [4] 96%
inactive: inhibition [2] -4% | inhibition [3] -3% | outcome [5] | outcome [6] | outcome [7] | outcome [8]

O=C(Cc1cnc[nH]1)Nc1cccc(-c2ccc(-c3nc4ccc(F)cc4[nH]3)s2)c1
active: growth inhibition [1] 94% | growth inhibition [4] 101%
inactive: inhibition [2] 4% | inhibition [3] -12% | outcome [5] | outcome [6] | outcome [7] | outcome [8]

COC(=O)c1c(C#N)c(OC)cc(O)c1CSC[C@@H](CN1CCCCC1)Nc1nc(-c2ccc([N+](=O)[O-])cc2)cs1
inactive: inhibition [2] 8% | inhibition [3] -3% | outcome [5] | outcome [6] | outcome [7] | outcome [8]
active: growth inhibition [1] 77% | growth inhibition [4] 101%

c1ccc(-c2nc(Nc3nc4ccccc4[nH]3)[nH]c2-c2ccccc2)cc1
active: growth inhibition [1] 61% | growth inhibition [4] 96%
inactive: inhibition [2] 14% | inhibition [3] -5% | outcome [5] | outcome [6] | outcome [7] | outcome [8]

COc1ccc(CNC2CCN(C)CC2)cc1-c1ccc(S(=O)(=O)NCCc2ccccn2)cc1
inactive: growth inhibition [1] 17% | inhibition [2] 13% | inhibition [3] -5% | outcome [5] | outcome [6] | outcome [7] | outcome [8]
active: growth inhibition [4] 93%

O=C(c1ccc([N+](=O)[O-])o1)N1CCC(Cc2ccc(C(F)(F)F)cc2)CC1
active: growth inhibition [1] 99% | growth inhibition [4] 101%
inactive: inhibition [2] 38% | inhibition [3] -2% | outcome [5] | outcome [6] | outcome [7] | outcome [8]

COc1cc2nc(N3CCC(CNC(=O)c4cccc5cc[nH]c45)CC3)nc(N)c2cc1OC
inactive: growth inhibition [1] 24% | inhibition [2] 33% | inhibition [3] -3% | outcome [5] | outcome [6] | outcome [7] | outcome [8]
active: growth inhibition [4] 98%

Cc1cc(C(=O)CN2C(=O)NC(C)(c3cccc4ccccc34)C2=O)c(C)n1Cc1ccco1 (centres undefined)
inactive: growth inhibition [1] 23% | inhibition [2] -2% | inhibition [3] 0% | outcome [5] | outcome [6] | outcome [7] | outcome [8]
active: growth inhibition [4] 90%

O=C(Nc1cccc(CN2CCCN(Cc3ccc4c(c3)OCO4)CC2)c1)c1ccc(Cl)c(Cl)c1
inactive: growth inhibition [1] 10% | inhibition [2] 34% | inhibition [3] -2% | outcome [5] | outcome [6] | outcome [7] | outcome [8]
active: growth inhibition [4] 92%
